Measurements reported in PubChem BioAssay (EPA / NIEHS).
Where “and” joins values, the source holds several entries; their conditions need not be identical. Equal entries are not always repeated. Records with an inconclusive call do not appear. More than one record can exist for a structure, and the calls need not agree. Calls of active or inactive are those of the source. Rule for the calls: active = hit-call score of the fitted dose curve at least 0.9, where 1 is the maximum; inconclusive = response in the unintended direction; inactive = score below 0.9.

Molecular target: Retinoic acid receptor RXR-alpha (Homo sapiens) (UniProt P19793)
Sequence (P19793 whole entry, looked up): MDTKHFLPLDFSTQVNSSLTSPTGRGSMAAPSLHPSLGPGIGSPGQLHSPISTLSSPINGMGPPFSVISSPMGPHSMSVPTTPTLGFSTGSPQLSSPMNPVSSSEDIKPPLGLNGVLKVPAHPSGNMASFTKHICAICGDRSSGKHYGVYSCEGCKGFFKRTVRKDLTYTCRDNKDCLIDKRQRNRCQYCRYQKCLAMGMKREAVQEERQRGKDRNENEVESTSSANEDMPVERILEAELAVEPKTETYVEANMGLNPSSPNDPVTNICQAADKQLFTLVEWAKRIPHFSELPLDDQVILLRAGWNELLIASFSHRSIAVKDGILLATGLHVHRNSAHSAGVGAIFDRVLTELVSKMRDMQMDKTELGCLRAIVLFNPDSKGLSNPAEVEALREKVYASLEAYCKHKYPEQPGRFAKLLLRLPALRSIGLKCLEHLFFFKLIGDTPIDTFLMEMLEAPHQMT
Experiment: OT_NURR1_NURR1RXRa_1440: Odyssey Thera (OT) 24-hour HEK293T Protein Complementation Assay for Nurr1/retinoid X receptor (RXR) (AID 2283386)
Protocol: OT_NURR1_NURR1RXRa_1440 is a cell-based assay that uses HEK293T, a human kidney cell line, with measurements taken at 24 hours after chemical dosing in a 384-well plate.OT_NURR1_NURR1RXRa_1440 is one of one assay component(s) measured or calculated from the OT_NURR1_NURR1RXRa_1440 assay. It is designed to make measurements of protein fragment complementation, a form of binding reporter, as detected with fluorescence intensity signals by Protein-fragment Complementation technology.Data from the assay component OT_NURR1_NURR1RXRa_1440 was analyzed into 1 assay endpoint. This assay endpoint, OT_NURR1_NURR1RXRa_1440, was analyzed in the positive analysis fitting direction relative to DMSO as the negative control and baseline of activity. Using a type of binding reporter, measures of receptor for gain-of-signal activity can be used to understand the binding at the pathway-level as they relate to the gene RXRA. Furthermore, this assay endpoint can be referred to as a primary readout, because the performed assay has only produced 1 assay endpoint. To generalize the intended target to other relatable targets, this assay endpoint is annotated to the nuclear receptor intended target family, where the subfamily is non-steroidal.
Protein-fragment complementation assay, or PCA, is a method for the identification and quantification of protein-protein interactions. In the PCA, the proteins of interest ("bait" and "prey") are each covalently linked to fragments of a third protein (e.g. DHFR, which acts as a "reporter"). Interaction between the bait and the prey proteins brings the fragments of the reporter protein in close proximity to allow them to form a functional reporter protein whose activity can be measured.

| SMILES | AC50 | outcome |
| --- | --- | --- |
| [Cl-].[Cl-].[Hg+2] | 11.4 µM (active) | – |
| CC(C)(C)OOC(C)(C)CCC(C)(C)OOC(C)(C)C | – | inactive |
| CN(C)[C@@H]1C(=O)C(C(N)=O)=C(O)[C@@]2(O)C(=O)C3=C(O)c4c(O)cccc4[C@@](C)(O)[C@H]3C[C@@H]12 | – | inactive |
| OCCOCCO | – | inactive |
| O=[N+]([O-])c1ccc(Oc2ccc(Cl)cc2Cl)cc1 | – | inactive |
| CC(O)CCO (stereo not given) | – | inactive |
| Nc1ccc(Cl)cc1N | 31.3 µM (active) | inactive |
| c1ccc(N=Nc2ccccc2)cc1 | – | inactive |
| ClCCOCCCl | – | inactive |
| CCNS(=O)(=O)C(F)(F)C(F)(F)C(F)(F)C(F)(F)C(F)(F)C(F)(F)C(F)(F)C(F)(F)F | – | inactive |
| c1ccc(NNc2ccccc2)cc1 | 82.8 µM (active) | inactive |
| Cc1ccc(N)cc1 | 50 µM (active) | inactive |
| CC(C)(C)C(O)(CCc1ccc(Cl)cc1)Cn1cncn1 (stereo not given) | – | inactive |
| Cc1ccc([N+](=O)[O-])cc1 | – | inactive |
| Clc1ccc(C(c2ccc(Cl)cc2)C(Cl)(Cl)Cl)cc1 | – | inactive |
| Nc1ccc([N+](=O)[O-])cc1 | 26.9 µM (active) | inactive |
| c1ccc2c(c1)-c1cccc3cccc-2c13 | – | inactive |
| C[N+](C)(C)CC1CO1 (stereo not given) | – | inactive |

| SMILES | AC50 | outcome |
| --- | --- | --- |
| CCCCC(CC)COC(=O)c1ccc(C(=O)OCC(CC)CCCC)c(C(=O)OCC(CC)CCCC)c1 (stereo not given) | – | inactive |
| Nc1ccc(Oc2ccc(N)cc2)cc1 | – | inactive |
| c1ccc2c(c1)oc1ccccc12 | – | inactive |
| CCCCOC(=O)c1ccccc1C(=O)OCc1ccccc1 | – | inactive |
| CCCCCOC(=O)c1ccccc1C(=O)OCCCCC | – | inactive |
| OCCCl | – | inactive |
| CCOc1cccc(C2(N3CCN(c4ccccc4)CC3)CCC(C)CC2)c1 (stereo not given) | – | inactive |
| CCCCCCCCn1sccc1=O | 12 µM (active) | – |
| COC(=O)Nc1nc2ccccc2[nH]1 | – | inactive |
| Oc1ccc2ccc3cccc4ccc1c2c34 | 9.46 µM (active) | inactive |
| ClC1=C(Cl)C2(Cl)C3C(Cl)C=CC3C1(Cl)C2(Cl)Cl (stereo not given) | – | inactive |
| c1ccc(C2CO2)cc1 (stereo not given) | – | inactive |
| CC(C)(OOC(C)(C)c1ccccc1)c1ccccc1 | 78.3 µM (active) and 78.5 µM (active) | – |
| Cc1ccc(N)c(N)c1 | – | inactive |
| COC(=O)c1ccccc1N | – | inactive |
| Nc1ccc(Cc2ccc(N)cc2)cc1 | – | inactive |
| CNC(=O)Oc1cccc2c1OC(C)(C)C2 | – | inactive |
